Measured values taken from the supplement of paper PMC6555819.

Assays:
Assay in all cases: PBM binding z-score (relative to random genomic background probes); higher = stronger binding; sequences stand for … in GC…GCGATTGACAGCGTAGAATGAAGG
[1] = tested on: FXR:RXRa (NR concentration 270 nM, RXRa partner concentration 90 nM)
Summary of the method: (§1)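 Each nuclear receptor dimer, without ligand, was incubated for 1 h on custom Agilent 4×180K protein-binding microarrays. Binding was detected with antibodies against each partner (one per run), and scanned fluorescence was regression-normalized. The binding z-scores are referenced to random human genomic background probes.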

[2] = tested on: LXRa:RXRa (NR concentration 270 nM, RXRa partner concentration 90 nM)
Summary of the method: as §1

[3] = tested on: LXRa homodimer (NR concentration 270 nM)
Summary of the method: as §1

[4] = tested on: LXRb:RXRa (NR concentration 270 nM, RXRa partner concentration 90 nM)
Summary of the method: as §1

[5] = tested on: LXRb homodimer (NR concentration 270 nM)
Summary of the method: as §1

[6] = tested on: PPARa:RXRa (NR concentration 270 nM, RXRa partner concentration 90 nM)
Summary of the method: as §1

[7] = tested on: PPARg:RXRa (NR concentration 180 nM, RXRa partner concentration 90 nM)
Summary of the method: as §1

[8] = tested on: PPARg:RXRa 270nM:90nM, anti-RXR (NR concentration 270 nM, RXRa partner concentration 90 nM)
Summary of the method: as §1

[9] = tested on: PPARg:RXRa 30nM:10nM, anti-RXR (NR concentration 30 nM, RXRa partner concentration 10 nM)
Summary of the method: as §1

[10] = tested on: PPARg:RXRa 90nM:30nM, anti-RXR (NR concentration 90 nM, RXRa partner concentration 30 nM)
Summary of the method: as §1

[11] = tested on: PPARg:RXRa DBDmut IVT, anti-RXR (DBD mutation: RXRa K156A/R161A, NR concentration 270 nM, RXRa partner concentration 90 nM)
Summary of the method: as §1

[12] = tested on: PPARg:RXRa IVT, anti-PPARg (NR concentration 270 nM, RXRa partner concentration 90 nM)
Summary of the method: as §1

[13] = tested on: PPARg DBDmut:RXRa IVT, anti-PPARg (DBD mutation: PPARg1 K132A/R137A, NR concentration 270 nM, RXRa partner concentration 90 nM)
Summary of the method: as §1

[14] = tested on: PPARg DBDmut IVT, anti-PPARg (DBD mutation: PPARg1 K132A/R137A, NR concentration 270 nM)
Summary of the method: as §1

[15] = tested on: PPARg homodimer (NR concentration 180 nM)
Summary of the method: as §1

[16] = tested on: PXR:RXRa (NR concentration 270 nM, RXRa partner concentration 90 nM)
Summary of the method: as §1

[17] = tested on: PXR homodimer (NR concentration 270 nM)
Summary of the method: as §1

[18] = tested on: RARa:RXR (NR concentration 270 nM, RXRa partner concentration 90 nM)
Summary of the method: as §1

[19] = tested on: RARa homodimer (NR concentration 270 nM)
Summary of the method: as §1

[20] = tested on: RARb:RXRa (NR concentration 270 nM, RXRa partner concentration 90 nM)
Summary of the method: as §1

Row | Sequence | PBM binding z-score [1] | PBM binding z-score [2] | PBM binding z-score [3] | PBM binding z-score [4] | PBM binding z-score [5] | PBM binding z-score [6] | PBM binding z-score [7] | PBM binding z-score [8] | PBM binding z-score [9] | PBM binding z-score [10] | PBM binding z-score [11] | PBM binding z-score [12] | PBM binding z-score [13] | PBM binding z-score [14] | PBM binding z-score [15] | PBM binding z-score [16] | PBM binding z-score [17] | PBM binding z-score [18] | PBM binding z-score [19] | PBM binding z-score [20]
1 | AGAATGAGTTTACCAAAGATCAGGGAAACGCTTG | -0.512 | 2.97 | -0.355 | -0.0367 | -0.632 | 0.0717 | 0.658 | 0.55 | 0.448 | 0.452 | -0.401 | -0.237 | 0.734 | -0.0652 | -0.566 | 0.296 | 0.241 | -0.198 | -0.325 | 0.347
2 | AGAACGAGGGGAATGAGTTGATAGCACGGGTGGC | -0.0217 | -0.0133 | -0.00891 | -0.228 | 0.0514 | 0.192 | 0.861 | -0.0385 | -0.193 | -0.152 | 1.5 | 0.636 | 0.108 | 0.301 | 0.561 | -0.115 | 0.264 | 0.125 | 0.109 | 0.142
3 | CAAACAAGGTCAAGGTCAAAGTCGGTTTGTGCCA | – | – | 4.84 | – | 2.25 | 6.38 | 7.93 | 7.31 | 4.7 | 6.55 | 5.99 | 6.6 | 3.37 | 1.15 | 4.82 | – | 3 | 6.86 | 2.95 | –
4 | TAGCCTATGTCAGATCGGGCCAGTATACGCTATA | -0.25 | -0.56 | -0.38 | -0.651 | -0.818 | -0.546 | 0.0766 | -0.557 | -0.477 | -0.278 | -0.342 | -0.424 | -0.269 | -0.692 | -1.19 | -0.323 | -0.853 | 0.184 | -0.755 | 0.0129
5 | ATCGAAAGATCGTGAGGTGAGTATACAGAAAGGC | 0.0329 | -0.211 | 0.0924 | -0.208 | -0.374 | 0.327 | 0.669 | -0.00875 | 0.225 | 0.106 | -1.15 | 0.285 | 0.657 | 0.767 | -0.197 | -0.0729 | -0.403 | 0.277 | -0.457 | 0.133
6 | CGGCCAAGGTCAAGGTCAGTGAAAGAGACTCGAA | 7.61 | 5.58 | 0.407 | 4.63 | 0.323 | 6.12 | 6.44 | 6.23 | 2.33 | 4.85 | 3.44 | 4.67 | 0.246 | -0.532 | 3.93 | 5.02 | 0.799 | 5.17 | 1.18 | 5.71
7 | CAAACTAGGTCAAGAGGTAAAAGTCCGCTTCCCG | 4.11 | 3.15 | 0.451 | 2.2 | 0.356 | 5.2 | 8.8 | 7.58 | 5.87 | 7.82 | 8.5 | 8.39 | 6.02 | 5.32 | 3.74 | 1.92 | 0.28 | 3.43 | 0.988 | 4.19
8 | ACAAGCAGGCCAAGGGTCACTCAAGATTAGTCCG | 2.26 | 2.92 | 0.0513 | 2.56 | -0.322 | 4.58 | 8.28 | 7.67 | 6.24 | 7.51 | 1.27 | 3.95 | 0.299 | -0.852 | 2.21 | 3.26 | -0.154 | 4.08 | 0.779 | 3.47
9 | AGTCAAAGTTCATCTAGGTAATGTAAGATATGCT | 6.48 | 6.26 | 5.38 | 4.07 | 1.98 | 4.95 | 6.59 | 6.48 | 3.67 | 5.42 | 1.01 | 3.31 | 1.3 | 1.47 | 2.6 | 5.28 | 6.34 | 3.72 | 1.8 | 4.94
10 | GCGACTGGGGCAAAGCAGGTTACCATCAGGTTGG | 0.219 | 0.0244 | -0.624 | 0.0908 | -1.13 | 1.24 | 0.987 | 1.13 | -0.557 | 0.405 | 3.88 | 3.6 | -0.221 | -0.906 | 0.147 | 0.343 | -0.136 | 0.899 | -1.19 | 0.889
11 | CCTTACGGGTCACTGACAGGGTATAGCATTTGGA | 4.47 | 3.35 | 0.0232 | 2.72 | -0.363 | 4.64 | 3.98 | 4.07 | 1.2 | 2.69 | 2.63 | 3.31 | 0.282 | 0.192 | 1.91 | 2.87 | -0.101 | 3.64 | 0.315 | 3.73
12 | CAAACAAGGTCAAGAGGTCAAAGTCCGCTTCCCG | – | – | 7.29 | – | 2.87 | – | 8.71 | 8.05 | 6.08 | 7.7 | 5.59 | 6.52 | 1.74 | 1.24 | 8.18 | – | 5.91 | – | 4.23 | –
13 | CATACAGGGTCAGCTAGGCCTGAGTAGGGACGGC | 4.59 | 2.64 | -0.384 | 1.79 | 0.0921 | 4.12 | 3.11 | 2.94 | 0.751 | 1.89 | 1.1 | 2.26 | 0.675 | -0.0533 | 1.27 | 1.8 | -0.411 | 3.27 | 0.583 | 3.86
14 | CGTCCAAGGTCAGAGAGGACAGTGAATGCCGAGT | 4.64 | 3.42 | 0.241 | 2.28 | -0.021 | 3.85 | 2.24 | 2.75 | 0.355 | 1.59 | 2.32 | 2.3 | -0.223 | -1.03 | 2.09 | 3.22 | 4.69 | 2.69 | 0.425 | 4.64
15 | GAGACTGGGGCAAAGCAGGTTACCATAAGGTTGG | 0.509 | 0.532 | -0.00898 | 0.677 | -0.382 | 2.04 | 2.19 | 1.98 | 0.147 | 1.35 | 5.26 | 5.09 | 0.833 | 0.122 | 1.16 | 0.725 | 0.197 | 1.26 | -0.331 | 1.14
